Measurements reported in paper PMC5540273 (PLoS ONE, 2017).

Legend:
Conditions in all cases: concentration: 1 μM, replicates: in singlicate; n = 1
MAP3K15 = system: MAP3K15
MAP3K1 = system: MAP3K1
MAP3K2 = system: MAP3K2
MAP3K3 = system: MAP3K3
MAP3K4 = system: MAP3K4
MAP4K2 = system: MAP4K2
MAP4K3 = system: MAP4K3
MAP4K4 = system: MAP4K4
MAP4K5 = system: MAP4K5
MAPKAPK2 = system: MAPKAPK2
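Also: KINOMEscan kinase panel screen.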

Row | Structure (SMILES) | %Inh (MAP3K15) | %Inh (MAP3K1) | %Inh (MAP3K2) | %Inh (MAP3K3) | %Inh (MAP3K4) | %Inh (MAP4K2) | %Inh (MAP4K3) | %Inh (MAP4K4) | %Inh (MAP4K5) | %Inh (MAPKAPK2)
1 | Cc1ccc(NC(=O)c2cccc(N3CCCCC3)c2)cc1-c1ccc(C(=O)NCC2CC2)cc1 [GSK1917008] | 11% | 17% | 0% | 0% | 28% | 5% | 80% | 16% | 22% | 18%
2 | O=C(O)C(F)(F)F.O=c1[nH]ccc2nc(N[C@@H]3CCNC3)nc(Nc3ccc4c(c3)S(=O)(=O)CC4)c12 [GSK2181306] | 49% | 28% | 85% | 76% | 34% | 100% | 96% | 92.6% | 95.6% | 33%
3 | CC(C)c1nc(-c2cccc(NS(=O)(=O)c3c(F)cccc3F)c2)c(-c2ccnc(Nc3ccc(N4CCOCC4)nc3)n2)s1.Cl [GSK1723980] | 7% | 13% | 28% | 71% | 28% | 0% | 47% | 0% | 48% | 0%
4 | CN(c1ccc(NC(=O)Nc2cccc(Cl)c2)cc1)c1ccnc(N)n1.Cl [GW830707] | 0% | 0% | 0% | 23% | 0% | 10% | 0% | 0% | 16% | 0%
5 | Cn1cc(-c2ccc3c(c2)CCN3C(=O)Cc2cc(F)cc(C(F)(F)F)c2)c2c(N)ncnc21 [GSK2635225] | 0% | 3% | 33% | 12% | 41% | 0% | 25% | 0% | 31% | 10%
6 | Cc1ccccc1CC(=O)N1CCc2cc(-c3cn(C)c4ncnc(N)c34)ccc21 [GSK2603346] | 20% | 19% | 88% | 62% | 90% | 29% | 97.8% | 0% | 88% | 7%
7 | CN(c1ccc(F)c(NC(=O)c2cccc(OC(C)(C)C#N)c2Cl)c1)c1ccc2nc(NC(=O)C3CC3)sc2n1 | 0% | 0% | 0% | 15% | 0% | 0% | 0% | 75% | 0% | 0%
8 | NCCC(NC(=O)c1cc(Br)c(-c2ccnc3[nH]ccc23)s1)c1ccccc1.O=C(O)C(F)(F)F.O=C(O)C(F)(F)F (centres unmarked) [GSK1307810] | 65% | 16% | 38% | 2% | 0% | 23% | 15% | 45% | 0% | 0%
